# Measurements from PubChem BioAssay AID485344 (National Center for Advancing Translational Sciences (NCATS), 2010).
# About 6,900 (2%) of roughly 340,000 compounds were called active. Shown is part of a subset that was picked to be rich in actives. Values without a mark were called inactive. No stated cut-off is given here; in the data, active means inhibition above about 30%; inactive means below that, where a call was filed.
# Biological target: D(2) dopamine receptor (Homo sapiens) (UniProt P14416)
# Sequence (P14416 whole entry, looked up): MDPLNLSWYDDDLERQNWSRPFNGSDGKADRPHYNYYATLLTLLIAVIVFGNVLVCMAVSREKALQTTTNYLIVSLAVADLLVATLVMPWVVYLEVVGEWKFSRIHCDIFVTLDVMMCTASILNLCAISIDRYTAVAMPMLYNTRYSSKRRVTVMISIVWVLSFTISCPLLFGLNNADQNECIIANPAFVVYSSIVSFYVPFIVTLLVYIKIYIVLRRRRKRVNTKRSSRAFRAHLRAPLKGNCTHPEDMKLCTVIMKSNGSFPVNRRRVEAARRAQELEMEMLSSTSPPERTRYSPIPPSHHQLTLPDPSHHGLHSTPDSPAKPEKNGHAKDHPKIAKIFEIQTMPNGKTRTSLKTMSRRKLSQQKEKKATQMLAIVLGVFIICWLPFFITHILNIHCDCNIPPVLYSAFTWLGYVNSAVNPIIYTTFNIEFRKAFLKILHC
# Experiment: HTS Assay for Allosteric Antagonists of the Human D2 Dopamine Receptor: Primary Screen for Antagonists; further: 0% is about no effect
# Details: HEK293 TREx D2 cells, calcium flux, dopamine EC80; at 10 µM; stronger effect = higher value
# In short: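 Dopamine at EC80 is the agonist stimulus; test compounds precede it by 180 s. Calcium flux read kinetically in a force-coupled, inducible HEK293 T-REx D2 cell line.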
row,SMILES,inhibition
1,COCCN1C(=O)c2oc3c(C)cc(C)cc3c(=O)c2C1c1cccc(O)c1 (configuration not stated),8.13%
2,COc1cccc(CNC(=O)CCC2CCCN(C(=O)c3ccc(F)c(Cl)c3)C2)c1 (configuration not stated),7.84%
3,Cn1c(CCN2CCCCCC2)nc2cc(NC(=O)Nc3ccccc3)ccc21,0.502%
4,COc1cc(CN2CCN(Cc3ccc(C)cc3)CC2)c([N+](=O)[O-])cc1OC,88.1% (active)
5,COc1cccc(C2CC(c3cccs3)=NN2C(=O)CSC2=NCCS2)c1OC (configuration not stated),31.4% (active)
6,O=C(Nc1cc(S(=O)(=O)N2CCOCC2)ccc1OCC(F)(F)F)c1ccc(N2CCCC2=O)cc1,-14.2%
7,CC(C)(C)OC(=O)N[C@H](C(=O)OC(C)(C)C)c1ccc(Br)cc1,-2.43%
8,CC(C)C(=O)Nc1cccc(NC(=S)NC(=O)C(c2ccccc2)c2ccccc2)c1,-3.17%
9,Cc1cnc(NC(=O)CSc2nnc(-c3ccccc3)n2Cc2ccccc2)s1,8.7%
10,CCCCCCSc1ccc([C@@H]2[C@@H]3C(=O)N(CC)C(=O)[C@@H]3[C@]3(C(=O)OC)CCCCN23)cc1OC,6.12%
11,CCc1ccc(N2CC(C(=O)N3CCCCCC3)CC2=O)cc1 (configuration not stated),-11.6%
12,COCCNc1nnc(SCC(=O)NNC(=O)c2ccco2)s1,-27.3%
13,CC(NC(=O)c1ccc(S(=O)(=O)Nc2ccccc2)cc1)c1ccc(S(N)(=O)=O)cc1 (configuration not stated),11.4%
14,Cc1ccc(C(C)(C)C)c(OCCCCN2CCCC2)c1,31% (active)
15,O=C(Nc1ccccc1N1CCOCC1)c1ccncc1,-22.1%
16,COC(=O)C1=CO[C@@H](O[C@@H]2O[C@H](CO)[C@@H](O)[C@H](O)[C@H]2O)C2C1C[C@H](O)[C@@H]2C (some centres not stated),-6.47%
17,CC1CCCN(CC(=O)Nc2cc(Cl)ccc2Oc2ccccc2)C1 (configuration not stated),-9.74%
18,Cc1c(CC(=O)N2CCN(C(=O)C3COc4ccccc4O3)CC2)c(=O)oc2c(O)c(O)ccc12 (configuration not stated),60% (active)
19,CC(O)c1nc2c(c(=O)n(C)c(=O)n2C)n1C (configuration not stated),0.261%
20,Cc1ccc(S(=O)(=O)Oc2ccc(/C=N/NC(=O)c3ccncc3)cc2)cc1,-6.29%
21,COc1cc(C(=O)N2CCN(C/C=C/c3ccccc3)CC2)cc(OC)c1C,0.0553%
22,Cc1cc(F)ccc1NC(=S)NCCc1ccccc1,-0.203%

row,SMILES,inhibition
1,Cc1c(Cl)cccc1NC(=S)NCc1ccc2c(c1)OCO2,-3.97%
2,O=C(CCN1CCN(C/C=C/c2ccccc2)CC1)Nc1ccccc1Cl,31.9% (active)
3,O=C(Nc1ccc2cn[nH]c2c1)c1ccc(S(=O)(=O)N2CCOCC2)cc1,30.5% (active)
4,CCN(CC)CCC(c1ccc2c(c1)OCO2)c1c(OC)cc(OC)c2c(-c3ccccc3)cc(=O)oc12 (configuration not stated),13.4%
5,CCN(CC(=O)N1CCCC1)S(=O)(=O)c1ccc(F)cc1,21.3%
6,Cc1ccc(C)c(NC(=O)COC(=O)CSc2ccccc2)c1,-6.28%
7,COc1ccccc1-c1nn(Cc2ccccc2)cc1C(=O)N1CCN(c2ncccn2)CC1,-14.3%
8,Cc1cc(C(=O)NC2CCN(Cc3ccccc3)CC2)n[nH]1,74.1% (active)
9,CCOC(=O)[C@H]1[C@H]2COc3ccc(C)cc3[C@@H]2N2C(=O)CN(Cc3ccc(F)cc3)C(=O)[C@@]12C,-3.67%
10,Cc1ccc(-c2nc(CSCC(=O)NC3CCN(Cc4ccccc4)CC3)c(C)o2)cc1,47.3% (active)
11,COc1ccccc1CNC(=O)COC(=O)c1sc(C)nc1C,16.2%
12,Cc1ccccc1C(OCC(O)CN1CCCCC1CCO)c1ccccc1 (configuration not stated),-4.51%
13,COc1ccc(OC)c(Nc2nc(-c3ccc(O)c(O)c3)cs2)c1,-3.66%
14,N#Cc1ccc(CSc2ncccn2)cc1,-5.83%
15,CC(=O)c1c(C)[nH]c(C(=O)COc2ccc3c(C)cc(=O)oc3c2)c1C,1.65%
16,OCCC1CN(Cc2ccc(Oc3ncccn3)cc2)CCN1CCc1ccccc1 (configuration not stated),-20.6%
17,CCc1ccc(-c2nn(-c3ccccc3C)cc2C(=O)N2CCN(C3CCS(=O)(=O)C3)CC2)cc1 (configuration not stated),3.49%
18,Nc1nnc(SCC(=O)NCC(=O)Nc2ccc(F)c(F)c2F)s1,17.4%
19,CCCc1cc(=O)[nH]c(SCC(=O)N2CCN(S(=O)(=O)c3ccc(C)cc3C)CC2)n1,40.9% (active)
20,COc1ccc(CN2CCNC(=O)C2CC(=O)NCc2cn[nH]c2-c2ccccc2)c(F)c1 (configuration not stated),-65.2%
21,CCOc1ccc(C(=O)NCC(=O)N2CCCCCCC2)cc1OCC,-3.78%
22,O=C(CN1C(=O)CCC1=O)Nc1ccc(S(=O)(=O)N2CCOCC2)cc1,10.1%

row,SMILES,inhibition
1,C/C(=N/Nc1nc(-c2ccccc2)c(CC(=O)O)s1)c1ccccc1,-8.33%
2,CCCn1nnnc1NCc1ccc(OC)cc1,-21.1%
3,Cc1ccc(-c2csc(NC(=O)C3=COCCO3)n2)cc1C,1.39%
4,CCOC(=O)c1c(C)oc(C)c(C(=O)OCC)c1=O,-5.88%
5,COc1ccc(NS(=O)(=O)c2cc(NC(=O)COc3ccccc3F)ccc2OC)cc1,-11%
6,Cc1ccc(/C=N/NC(=S)Nc2cccc(S(=O)(=O)N(C)C)c2)o1,-10.5%
7,Cc1c(NC(=S)Nc2ccccc2)c(=O)n(-c2ccccc2)n1C,-10.1%
8,CN(C)CCn1c2c(c(SCC(=O)NCc3ccccc3)nc1=O)CCC2,-8.18%
9,CCCCNC(=O)Cn1nc(C)c(S(=O)(=O)N2CCOCC2)c1C,4.53%
10,CCOc1ccc(S(=O)(=O)NCCC(=O)NCC2CCCO2)cc1 (configuration not stated),6.91%
11,CC1CC(=O)Nc2ccccc2N1C(=O)COc1ccc2cc(Br)ccc2c1 (configuration not stated),-5.97%
12,O=C1c2oc3ccccc3c(=O)c2C(c2cccc(O)c2)N1c1ccccn1 (configuration not stated),30.8% (active)
13,CCN(C(=O)COC(=O)/C=C/c1nc2ccccc2s1)C1CCS(=O)(=O)C1 (configuration not stated),31.7% (active)
14,S=C(NCc1ccco1)NCc1ccccc1Cl,-9.44%
15,CCOC(=O)C1=C(COC(=O)[C@H](C)NS(=O)(=O)c2ccccc2F)NC(=O)NC1C (some centres not stated),11%
16,CN1CCN(c2ccc(NC(=O)c3cc(Cl)c4c(c3)OCCO4)cc2)CC1,-8.36%
17,CC(C)Cc1nnc(NC(=O)CCNC(=O)c2ccccc2Cl)s1,-3.78%
18,COc1ccc(C)cc1NC(=O)CSc1nnc2ccc(-c3ccccn3)nn12,24.5%
19,CCOC(=O)C1=C(c2ccccc2)O/C(=C(/C(=O)OC)C(F)(F)F)S1,39% (active)
20,CCN(CC)S(=O)(=O)c1ccc(CNC(=O)CN2C(=O)NC3(CCc4ccccc43)C2=O)cc1 (configuration not stated),-6.28%
21,CC(=O)Nc1ccc(NC(=O)C(C)OC(=O)C2CC(=O)N(CCc3ccccc3)C2)cc1 (configuration not stated),-0.386%
22,O=C(Oc1ccc(Br)cc1)c1cccnc1,38.5% (active)

row,SMILES,inhibition
1,C#CCOCCOCCOCCNc1nc(N2CCN(C(=O)[C@H](CCCCN)n3cc(CCC(=O)O)nn3)CC2)nc(N2CCN(C(=O)[C@H](CCCCN)n3cc(CC(C)O)nn3)CC2)n1 (some centres not stated),-5%
2,COc1ccc(C2C(C#N)=C(N)Oc3n[nH]c(C)c32)cc1CN1CCN(c2ccc(F)cc2)CC1 (configuration not stated),53.9% (active)
3,CCOC(=O)Nc1ccc(NC(=O)OCC)cc1,38.8% (active)
4,CCCCn1c(N)c(N(CCC(C)C)C(=O)COC(=O)c2cccnc2OCC)c(=O)[nH]c1=O,-12.2%
5,Cc1cccc(NC(=O)N2CCCCCC2)c1C,9.43%
6,CC(=O)c1sc(NC(=O)CCN2C(=O)C3CC=CCC3C2=O)nc1-c1ccccc1 (configuration not stated),-8.46%
7,OC(CNCCc1ccc(Cl)cc1Cl)COc1ccccc1 (configuration not stated),-28.1%
8,O=C(COC(=O)c1ccc(O)cc1O)NNC(=O)c1cccs1,13.6%
9,COc1ccc(/C=C(\NC(=O)c2ccc(OC)c(OC)c2)C(=O)NCCc2c[nH]c3ccccc23)cc1,-6.61%
10,O=C(NCCc1ccc(F)cc1)c1ccc2nccnc2c1,-19%
11,CC(C#N)(NC(=O)CN1CCN(S(=O)(=O)c2cc(C(F)(F)F)ccc2Cl)CC1)C1CC1 (configuration not stated),12.9%
12,CC1CCN(CC(O)COc2ccc(C(=O)c3ccccc3)cc2)CC1 (configuration not stated),2.36%
13,CC(C)C(=O)Nc1cccc(NC(=O)c2ccc([N+](=O)[O-])cc2Cl)c1,39.3% (active)
14,CCCCN(CC(=O)Nc1cccc(S(=O)(=O)N2CCCC2)c1)Cc1nc2ccccc2c(=O)[nH]1,-6.94%
15,CCOC(=O)N1CCN(C(=O)c2cc3c(-c4ccc(Cl)cc4)nn(C)c3s2)CC1,5.45%
16,CN(Cc1ccccc1Cl)C(=O)C1CCC(=O)N(CCc2cccc(F)c2)C1 (configuration not stated),-0.289%
17,CCOC(=O)C1CCCN(Cc2nc(N)nc(Nc3ccc(C)cc3)n2)C1 (configuration not stated),12.9%
18,CCN(CC(=O)Nc1cccc(S(=O)(=O)N2CCCCC2)c1)Cc1ccccc1,0.844%
19,COc1ccccc1C(=O)NC(CCSC)C(=O)N1CCN(C/C=C/c2ccccc2)CC1 (configuration not stated),3.22%
20,CN(C)S(=O)(=O)c1ccc(Cl)c(NC(=O)COC(=O)CC(NC(N)=O)c2ccc(Cl)cc2)c1 (configuration not stated),8.54%
21,O=C(O)C1C2C=CC(C2)C1C(=O)NCc1ccccc1 (configuration not stated),3.26%
